# In PMC7862700, “An all-to-all approach to the identification of sequence-specific readers for epigenetic DNA modifications on cytosine”:
# Key:
# Assay in all cases: DAPPL (digital affinity profiling via proximity ligation, sequencing); 10 mM Tris-HCl pH 7.5, 50 mM NaCl, 1 mM DTT, 4% glycerol, room temperature, 30 min; GST-TFs on glutathione beads, 16-mer random dsDNA library, 0.1% formaldehyde crosslink after washing; high values mean tight binding
# FLI1 = target: T1, FLI1 (Homo sapiens, UniProt Q01543 1-452); conditions: protein: recombinant; tags: N-terminal GST; dsDNA, one strand shown
# T1 sequence: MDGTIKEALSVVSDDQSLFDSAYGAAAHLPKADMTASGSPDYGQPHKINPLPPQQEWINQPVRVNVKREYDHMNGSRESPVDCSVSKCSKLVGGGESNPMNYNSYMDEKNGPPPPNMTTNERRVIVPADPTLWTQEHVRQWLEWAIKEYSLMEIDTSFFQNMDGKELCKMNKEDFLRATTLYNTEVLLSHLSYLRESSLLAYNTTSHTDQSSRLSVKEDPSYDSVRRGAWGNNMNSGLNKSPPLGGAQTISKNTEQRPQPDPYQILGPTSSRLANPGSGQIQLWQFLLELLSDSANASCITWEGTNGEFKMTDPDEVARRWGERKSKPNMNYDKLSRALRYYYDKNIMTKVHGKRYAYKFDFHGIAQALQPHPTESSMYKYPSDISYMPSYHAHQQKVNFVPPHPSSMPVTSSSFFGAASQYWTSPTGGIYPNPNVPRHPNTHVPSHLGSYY
# Summary of the method: (§1)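 A tag-only sample was pooled with DNA-barcoded human transcription factors that had been expressed in yeast as GST fusions and captured on glutathione beads. The pools were incubated for 30 min at room temperature with 200 nmole of a random double-stranded 16-mer DNA library in Tris/NaCl/DTT/glycerol buffer, then washed, crosslinked with 0.1% formaldehyde, proximity-ligated (BsaI/T4 ligase, 1 h, 37 °C), PCR-amplified and sequenced on an Illumina NextSeq500. Binding signal is each hexamer's read frequency for a factor divided by its frequency for the tag-only sample.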
# ELK1 = target: T2, ELK1 (Homo sapiens, UniProt P19419 1-428); conditions: protein: recombinant; tags: N-terminal GST; dsDNA, one strand shown
# T2 sequence: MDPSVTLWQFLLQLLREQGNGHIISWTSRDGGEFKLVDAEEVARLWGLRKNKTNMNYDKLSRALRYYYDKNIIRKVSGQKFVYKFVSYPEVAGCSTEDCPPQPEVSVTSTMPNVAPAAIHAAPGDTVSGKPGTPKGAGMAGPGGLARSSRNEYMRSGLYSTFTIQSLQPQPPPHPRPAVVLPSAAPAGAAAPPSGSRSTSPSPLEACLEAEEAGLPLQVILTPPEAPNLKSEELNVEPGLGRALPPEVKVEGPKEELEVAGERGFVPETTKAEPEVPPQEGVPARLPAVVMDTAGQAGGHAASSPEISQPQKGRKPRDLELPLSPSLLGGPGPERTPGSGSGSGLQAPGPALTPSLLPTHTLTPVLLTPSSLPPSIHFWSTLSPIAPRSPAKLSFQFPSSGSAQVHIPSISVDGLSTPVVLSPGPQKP
# Summary of the method: as §1
# GABPA = target: T3, GABPA (Homo sapiens, UniProt Q06546 1-454); conditions: protein: recombinant; tags: N-terminal GST; dsDNA, one strand shown
# T3 sequence: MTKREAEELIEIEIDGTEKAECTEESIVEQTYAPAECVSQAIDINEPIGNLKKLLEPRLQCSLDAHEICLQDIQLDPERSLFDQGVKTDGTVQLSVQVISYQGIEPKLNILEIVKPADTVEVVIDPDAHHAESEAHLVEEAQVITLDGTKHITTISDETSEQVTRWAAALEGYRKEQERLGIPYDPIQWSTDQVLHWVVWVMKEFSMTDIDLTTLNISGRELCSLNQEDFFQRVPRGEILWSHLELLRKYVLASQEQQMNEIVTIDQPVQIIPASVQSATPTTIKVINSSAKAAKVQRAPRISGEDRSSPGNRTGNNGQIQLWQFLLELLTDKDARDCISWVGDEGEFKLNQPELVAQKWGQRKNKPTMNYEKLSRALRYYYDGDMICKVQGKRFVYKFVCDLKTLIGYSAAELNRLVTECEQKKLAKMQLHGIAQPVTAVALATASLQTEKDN
# Summary of the method: as §1
# ERG = target: T4, ERG (Homo sapiens, UniProt P11308 1-479); conditions: protein: recombinant; tags: N-terminal GST; dsDNA, one strand shown
# T4 sequence: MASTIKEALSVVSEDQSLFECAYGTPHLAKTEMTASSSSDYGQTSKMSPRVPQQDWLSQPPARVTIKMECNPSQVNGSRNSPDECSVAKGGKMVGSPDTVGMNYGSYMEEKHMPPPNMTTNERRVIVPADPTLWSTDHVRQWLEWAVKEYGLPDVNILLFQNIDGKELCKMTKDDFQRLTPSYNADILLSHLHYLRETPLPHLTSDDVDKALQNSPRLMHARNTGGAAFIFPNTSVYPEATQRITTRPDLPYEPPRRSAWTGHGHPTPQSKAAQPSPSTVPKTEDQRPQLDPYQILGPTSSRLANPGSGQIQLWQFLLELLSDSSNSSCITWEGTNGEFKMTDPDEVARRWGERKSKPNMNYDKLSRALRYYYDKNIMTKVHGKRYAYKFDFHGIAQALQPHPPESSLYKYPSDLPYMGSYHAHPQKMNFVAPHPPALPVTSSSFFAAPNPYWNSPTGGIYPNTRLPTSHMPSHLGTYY
# Summary of the method: as §1
# ELF1 = ELF1 (Homo sapiens, UniProt P32519 1-619); conditions: protein: recombinant; tags: N-terminal GST; dsDNA, one strand shown
# Chain of ELF1 (P32519 whole entry): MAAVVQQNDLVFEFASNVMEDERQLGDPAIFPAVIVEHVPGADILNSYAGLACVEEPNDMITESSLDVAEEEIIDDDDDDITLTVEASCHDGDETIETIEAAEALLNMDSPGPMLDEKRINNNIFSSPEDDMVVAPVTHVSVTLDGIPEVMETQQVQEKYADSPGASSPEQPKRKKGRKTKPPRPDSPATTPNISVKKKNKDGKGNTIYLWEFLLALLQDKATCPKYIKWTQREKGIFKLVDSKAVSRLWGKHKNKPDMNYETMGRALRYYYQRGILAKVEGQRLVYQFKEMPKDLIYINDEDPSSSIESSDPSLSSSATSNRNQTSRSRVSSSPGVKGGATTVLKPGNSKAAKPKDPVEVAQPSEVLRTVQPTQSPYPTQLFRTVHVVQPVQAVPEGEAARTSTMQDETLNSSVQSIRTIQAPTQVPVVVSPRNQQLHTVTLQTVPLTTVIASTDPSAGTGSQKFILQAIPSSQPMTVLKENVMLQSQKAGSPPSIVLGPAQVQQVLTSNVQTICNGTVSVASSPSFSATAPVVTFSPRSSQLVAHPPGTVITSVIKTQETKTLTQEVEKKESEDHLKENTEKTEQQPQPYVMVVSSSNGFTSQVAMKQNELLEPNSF
# Summary of the method: as §1
# EHF = target: T5, EHF (Homo sapiens, UniProt Q9NZC4 1-300); conditions: protein: recombinant; tags: N-terminal GST; dsDNA, one strand shown
# T5 sequence: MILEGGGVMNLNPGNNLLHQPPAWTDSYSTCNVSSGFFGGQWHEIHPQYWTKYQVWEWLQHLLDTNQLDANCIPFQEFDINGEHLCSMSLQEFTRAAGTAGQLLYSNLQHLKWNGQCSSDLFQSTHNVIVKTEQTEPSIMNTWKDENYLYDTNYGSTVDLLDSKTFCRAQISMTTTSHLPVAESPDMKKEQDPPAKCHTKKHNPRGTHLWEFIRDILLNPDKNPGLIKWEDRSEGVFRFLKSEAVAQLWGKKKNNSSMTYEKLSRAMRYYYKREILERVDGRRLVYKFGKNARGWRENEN
# Summary of the method: as §1
# SPI1 = SPI1 (Homo sapiens, UniProt P17947 1-270); conditions: protein: recombinant; tags: N-terminal GST; dsDNA, one strand shown
# Summary of the method: as §1
# SPIB = SPIB (Homo sapiens, UniProt Q01892 1-262); conditions: protein: recombinant; tags: N-terminal GST; dsDNA, one strand shown
# Chain of SPIB (Q01892 whole entry): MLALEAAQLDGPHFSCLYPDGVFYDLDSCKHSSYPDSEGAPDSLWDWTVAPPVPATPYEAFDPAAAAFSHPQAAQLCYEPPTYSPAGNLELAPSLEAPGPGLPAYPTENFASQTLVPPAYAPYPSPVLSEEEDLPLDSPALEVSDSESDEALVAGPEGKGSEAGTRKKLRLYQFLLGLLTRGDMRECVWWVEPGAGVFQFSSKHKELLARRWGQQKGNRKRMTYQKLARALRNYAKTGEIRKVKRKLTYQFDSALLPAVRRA
# Summary of the method: as §1
# ELK3 = target: T6, ELK3 (Homo sapiens, UniProt P41970 1-407); conditions: protein: recombinant; tags: N-terminal GST; dsDNA, one strand shown
# T6 sequence: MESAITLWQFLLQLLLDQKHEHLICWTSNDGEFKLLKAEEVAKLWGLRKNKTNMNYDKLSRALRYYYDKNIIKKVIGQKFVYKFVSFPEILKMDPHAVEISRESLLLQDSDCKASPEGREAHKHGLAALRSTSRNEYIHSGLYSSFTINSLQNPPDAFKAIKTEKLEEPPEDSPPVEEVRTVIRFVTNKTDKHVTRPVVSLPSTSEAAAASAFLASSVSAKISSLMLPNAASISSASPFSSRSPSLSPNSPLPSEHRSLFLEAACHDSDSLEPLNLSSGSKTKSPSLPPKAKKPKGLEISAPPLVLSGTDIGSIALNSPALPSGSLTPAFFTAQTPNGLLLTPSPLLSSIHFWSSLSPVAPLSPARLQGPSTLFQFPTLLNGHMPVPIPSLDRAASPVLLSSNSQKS
# Summary of the method: as §1
# FEV = target: T7, FEV (Homo sapiens, UniProt Q99581 1-238); conditions: protein: recombinant; tags: N-terminal GST; dsDNA, one strand shown
# T7 sequence: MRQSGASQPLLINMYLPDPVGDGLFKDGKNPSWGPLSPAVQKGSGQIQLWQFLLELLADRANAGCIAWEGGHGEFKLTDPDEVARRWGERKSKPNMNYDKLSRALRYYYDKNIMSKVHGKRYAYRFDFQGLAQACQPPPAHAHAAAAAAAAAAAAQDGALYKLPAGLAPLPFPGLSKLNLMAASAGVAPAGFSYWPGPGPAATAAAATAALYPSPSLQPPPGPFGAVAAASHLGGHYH
# Summary of the method: as §1
# ETV5 = ETV5 (Homo sapiens, UniProt P41161 1-510); conditions: protein: recombinant; tags: N-terminal GST; dsDNA, one strand shown
# Chain of ETV5 (P41161 whole entry): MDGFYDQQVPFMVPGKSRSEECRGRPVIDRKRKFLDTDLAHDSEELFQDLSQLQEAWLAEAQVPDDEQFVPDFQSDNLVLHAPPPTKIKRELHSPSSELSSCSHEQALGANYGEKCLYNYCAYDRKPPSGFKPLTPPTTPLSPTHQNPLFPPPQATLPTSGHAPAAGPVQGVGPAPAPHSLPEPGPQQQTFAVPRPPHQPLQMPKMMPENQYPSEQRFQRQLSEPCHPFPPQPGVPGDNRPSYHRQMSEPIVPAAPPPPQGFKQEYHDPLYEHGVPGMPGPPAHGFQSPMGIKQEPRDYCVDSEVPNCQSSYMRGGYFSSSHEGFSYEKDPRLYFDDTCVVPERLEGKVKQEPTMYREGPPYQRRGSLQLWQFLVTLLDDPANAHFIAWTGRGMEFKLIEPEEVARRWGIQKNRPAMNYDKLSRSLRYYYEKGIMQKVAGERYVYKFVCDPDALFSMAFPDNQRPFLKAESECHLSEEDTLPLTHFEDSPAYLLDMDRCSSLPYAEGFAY
# Summary of the method: as §1
# HSF1 = HSF1 (Homo sapiens, UniProt Q00613 1-529); conditions: protein: recombinant; tags: N-terminal GST; chain copies: 3; dsDNA, one strand shown
# Chain of HSF1 (Q00613 whole entry): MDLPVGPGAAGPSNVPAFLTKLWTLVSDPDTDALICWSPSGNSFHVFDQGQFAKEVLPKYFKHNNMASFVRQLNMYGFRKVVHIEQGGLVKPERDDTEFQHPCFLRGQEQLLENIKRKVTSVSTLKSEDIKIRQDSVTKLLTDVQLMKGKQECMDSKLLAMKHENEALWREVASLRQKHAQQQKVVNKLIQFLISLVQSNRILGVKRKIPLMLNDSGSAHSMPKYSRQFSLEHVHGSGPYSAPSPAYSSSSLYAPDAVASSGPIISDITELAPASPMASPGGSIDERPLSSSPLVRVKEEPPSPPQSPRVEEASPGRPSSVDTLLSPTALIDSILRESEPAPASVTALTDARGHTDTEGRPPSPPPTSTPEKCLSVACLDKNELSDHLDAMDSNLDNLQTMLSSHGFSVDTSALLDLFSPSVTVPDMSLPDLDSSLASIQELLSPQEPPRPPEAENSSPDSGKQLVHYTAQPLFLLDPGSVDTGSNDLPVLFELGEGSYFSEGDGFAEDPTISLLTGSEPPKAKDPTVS
# Summary of the method: as §1
# SPIC = target: T8, SPIC (Homo sapiens, UniProt Q8N5J4 1-248); conditions: protein: recombinant; tags: N-terminal GST; dsDNA, one strand shown
# T8 sequence: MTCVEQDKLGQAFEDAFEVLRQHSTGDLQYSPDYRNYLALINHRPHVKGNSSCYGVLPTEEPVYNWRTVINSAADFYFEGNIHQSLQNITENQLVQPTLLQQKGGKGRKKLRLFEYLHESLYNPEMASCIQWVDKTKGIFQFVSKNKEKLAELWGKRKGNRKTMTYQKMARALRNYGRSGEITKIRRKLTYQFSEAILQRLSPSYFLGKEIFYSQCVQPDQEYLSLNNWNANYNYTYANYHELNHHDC
# Summary of the method: as §1
# ELF4 = ELF4 (Homo sapiens, UniProt Q99607 1-663); conditions: protein: recombinant; tags: N-terminal GST; dsDNA, one strand shown
# Chain of ELF4 (Q99607 whole entry): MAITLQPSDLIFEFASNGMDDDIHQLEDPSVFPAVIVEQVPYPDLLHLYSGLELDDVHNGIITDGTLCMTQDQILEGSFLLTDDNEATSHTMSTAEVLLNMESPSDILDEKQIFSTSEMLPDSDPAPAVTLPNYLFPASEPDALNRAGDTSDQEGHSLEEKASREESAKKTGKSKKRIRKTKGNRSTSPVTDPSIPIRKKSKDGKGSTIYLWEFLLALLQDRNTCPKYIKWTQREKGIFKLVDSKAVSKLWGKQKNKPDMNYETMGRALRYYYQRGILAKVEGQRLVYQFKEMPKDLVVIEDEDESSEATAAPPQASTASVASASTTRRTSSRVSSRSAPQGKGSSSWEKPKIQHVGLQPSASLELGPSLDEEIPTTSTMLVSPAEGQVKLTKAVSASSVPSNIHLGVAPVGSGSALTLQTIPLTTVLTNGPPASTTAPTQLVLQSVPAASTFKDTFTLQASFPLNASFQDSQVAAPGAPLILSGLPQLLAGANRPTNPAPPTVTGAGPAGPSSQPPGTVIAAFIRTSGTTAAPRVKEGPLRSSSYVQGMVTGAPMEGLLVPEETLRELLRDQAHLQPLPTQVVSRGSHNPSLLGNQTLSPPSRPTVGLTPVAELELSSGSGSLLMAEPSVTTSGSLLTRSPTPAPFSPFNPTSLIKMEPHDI
# Summary of the method: as §1
# ELK4 = target: T9, ELK4 (Homo sapiens, UniProt P28324-2 1-405); conditions: protein: recombinant; tags: N-terminal GST; dsDNA, one strand shown
# T9 sequence: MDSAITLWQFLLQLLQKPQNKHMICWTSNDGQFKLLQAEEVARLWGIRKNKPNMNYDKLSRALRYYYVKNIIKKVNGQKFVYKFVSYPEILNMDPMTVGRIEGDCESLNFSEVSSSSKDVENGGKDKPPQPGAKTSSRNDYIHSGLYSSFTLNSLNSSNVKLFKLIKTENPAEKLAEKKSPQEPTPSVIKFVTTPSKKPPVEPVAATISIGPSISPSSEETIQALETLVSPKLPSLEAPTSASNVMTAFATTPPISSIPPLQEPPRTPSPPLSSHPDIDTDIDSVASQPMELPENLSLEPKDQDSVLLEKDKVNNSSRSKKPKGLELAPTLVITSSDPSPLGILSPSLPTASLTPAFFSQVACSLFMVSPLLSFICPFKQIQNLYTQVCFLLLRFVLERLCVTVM
# Summary of the method: as §1
# ETV2 = target: T10, ETV2 (Homo sapiens, UniProt O00321 1-342); conditions: protein: recombinant; tags: N-terminal GST; dsDNA, one strand shown
# T10 sequence: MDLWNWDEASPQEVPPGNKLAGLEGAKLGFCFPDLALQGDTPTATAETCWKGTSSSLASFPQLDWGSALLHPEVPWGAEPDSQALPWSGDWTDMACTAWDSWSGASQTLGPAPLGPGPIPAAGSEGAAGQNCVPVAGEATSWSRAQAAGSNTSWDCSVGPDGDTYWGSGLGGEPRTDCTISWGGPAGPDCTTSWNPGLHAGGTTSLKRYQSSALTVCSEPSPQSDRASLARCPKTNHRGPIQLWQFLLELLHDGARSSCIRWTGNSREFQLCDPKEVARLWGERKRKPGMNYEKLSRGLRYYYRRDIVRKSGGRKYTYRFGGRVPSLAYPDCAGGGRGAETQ
# Summary of the method: as §1
# ELF3 = target: T11, ELF3 (Homo sapiens, UniProt P78545 1-371); conditions: protein: recombinant; tags: N-terminal GST; dsDNA, one strand shown
# T11 sequence: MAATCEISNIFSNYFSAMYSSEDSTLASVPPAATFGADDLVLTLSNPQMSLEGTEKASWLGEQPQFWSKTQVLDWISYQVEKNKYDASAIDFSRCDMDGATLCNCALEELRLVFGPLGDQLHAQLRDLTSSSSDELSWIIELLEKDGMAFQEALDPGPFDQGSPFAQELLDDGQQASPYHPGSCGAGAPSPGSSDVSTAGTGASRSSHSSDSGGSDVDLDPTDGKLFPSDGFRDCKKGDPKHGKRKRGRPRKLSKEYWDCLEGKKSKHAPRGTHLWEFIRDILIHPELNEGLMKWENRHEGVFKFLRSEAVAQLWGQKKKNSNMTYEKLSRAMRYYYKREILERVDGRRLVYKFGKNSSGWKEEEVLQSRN
# Summary of the method: as §1
# CRX = CRX (Homo sapiens, UniProt O43186 1-299); conditions: protein: recombinant; tags: N-terminal GST; dsDNA, one strand shown
# Chain of CRX (O43186 whole entry): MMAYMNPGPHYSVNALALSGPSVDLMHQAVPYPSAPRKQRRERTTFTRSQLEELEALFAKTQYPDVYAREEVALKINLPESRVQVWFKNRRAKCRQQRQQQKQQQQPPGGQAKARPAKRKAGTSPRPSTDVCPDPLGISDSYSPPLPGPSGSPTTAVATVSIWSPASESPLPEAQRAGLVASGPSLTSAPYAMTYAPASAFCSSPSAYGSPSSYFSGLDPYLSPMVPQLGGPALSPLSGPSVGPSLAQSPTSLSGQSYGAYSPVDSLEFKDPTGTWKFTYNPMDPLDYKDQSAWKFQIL
# Summary of the method: as §1
# ETV1 = ETV1 (Homo sapiens, UniProt P50549 1-477); conditions: protein: recombinant; tags: N-terminal GST; dsDNA, one strand shown
# Chain of ETV1 (P50549 whole entry): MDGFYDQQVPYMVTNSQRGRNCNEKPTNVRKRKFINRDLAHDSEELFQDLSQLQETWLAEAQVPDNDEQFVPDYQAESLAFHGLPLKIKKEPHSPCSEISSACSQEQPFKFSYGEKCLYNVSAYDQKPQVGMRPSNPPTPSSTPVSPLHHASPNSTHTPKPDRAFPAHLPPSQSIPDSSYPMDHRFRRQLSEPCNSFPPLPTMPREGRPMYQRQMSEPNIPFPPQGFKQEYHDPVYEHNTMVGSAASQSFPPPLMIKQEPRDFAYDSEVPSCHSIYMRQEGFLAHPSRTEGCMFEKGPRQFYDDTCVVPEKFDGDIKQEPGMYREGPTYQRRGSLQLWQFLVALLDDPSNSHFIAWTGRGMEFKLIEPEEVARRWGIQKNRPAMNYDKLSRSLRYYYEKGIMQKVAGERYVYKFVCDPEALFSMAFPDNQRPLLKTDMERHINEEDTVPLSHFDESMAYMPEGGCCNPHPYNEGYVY
# Summary of the method: as §1
sequence,measurement,setting,value
CCTGCG,binding signal,FLI1,"1.27 fold enrichment (6-mer frequency, TF over GST control)"
same,binding signal,ELK1,"1.34 fold enrichment (6-mer frequency, TF over GST control)"
same,binding signal,GABPA,"1.39 fold enrichment (6-mer frequency, TF over GST control)"
same,binding signal,ERG,"1.27 fold enrichment (6-mer frequency, TF over GST control)"
same,binding signal,ELF1,"1.38 fold enrichment (6-mer frequency, TF over GST control)"
same,binding signal,EHF,"1.31 fold enrichment (6-mer frequency, TF over GST control)"
same,binding signal,SPI1,"1.23 fold enrichment (6-mer frequency, TF over GST control)"
same,binding signal,SPIB,"1.35 fold enrichment (6-mer frequency, TF over GST control)"
same,binding signal,ELK3,"1.22 fold enrichment (6-mer frequency, TF over GST control)"
same,binding signal,FEV,"1.28 fold enrichment (6-mer frequency, TF over GST control)"
same,binding signal,ETV5,"1.27 fold enrichment (6-mer frequency, TF over GST control)"
same,binding signal,HSF1,"1.1 fold enrichment (6-mer frequency, TF over GST control)"
same,binding signal,SPIC,"1.12 fold enrichment (6-mer frequency, TF over GST control)"
same,binding signal,ELF4,"1.32 fold enrichment (6-mer frequency, TF over GST control)"
same,binding signal,ELK4,"1.37 fold enrichment (6-mer frequency, TF over GST control)"
same,binding signal,ETV2,"1.41 fold enrichment (6-mer frequency, TF over GST control)"
same,binding signal,ELF3,"1.23 fold enrichment (6-mer frequency, TF over GST control)"
same,binding signal,CRX,"1.05 fold enrichment (6-mer frequency, TF over GST control)"
same,binding signal,ETV1,"1.39 fold enrichment (6-mer frequency, TF over GST control)"
